Reference: PubChem BioAssay (Tox21)
Where “and” joins values, the source holds several entries; their conditions need not be identical. Identical values can stand only once. Inconclusive results are not listed. Calls of active or inactive are those of the source. Calls come from the whole dose curve; as a rule, active = well fitted curve in the direction sought with a large enough effect in the repeat runs; inconclusive = weak or mixed curves; inactive = no such curve, though single readings can be large; an effect the other way counts as inactive or inconclusive.

Assays:
[1] = A CellTox Green Cytotoxicity Assay to monitor cytotoxicity in HEK293 cells - 40 hour (AID 1224871); note: nearly all actives have a fitted effect of over 45% in size; note: potency is the fitted concentration of half-maximal effect
How it was run: (§1)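 Tox21 screen in HEK293: membrane-impermeant cyanine dye fluoresces on binding dead-cell DNA; compound pinned 5 h post-seeding, plates held at 37 C, signal read repeatedly through 40 h.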

[2] = qHTS RealTime-Glo MT Cell Viability Assay in HEK293 cells - 16 hour (AID 1224872); note: nearly all actives have a fitted effect of over 50% in size; note: potency is the fitted concentration of half-maximal effect
How it was run: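 Cells + reagent dispensed (600 cells/well, HEK293) → 5 h at 37 C/5% CO2 → 23 nL compound in DMSO pinned → 40 h at 37 C → luminescence read at 0, 8, 16, 24, 32, 40 h.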

[3] = qHTS RealTime-Glo MT Cell Viability Assay in HepG2 cells - 8 hour (AID 1224873); note: nearly all actives have a fitted effect of over 55% in size; note: potency is the fitted concentration of half-maximal effect
How it was run: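 Real-time viability: cells seeded at 600 per well together with NanoLuc and cell-permeant prosubstrate, compounds added after 5 h incubation. Luminescence tracked at 0, 8, 16, 24, 32 and 40 h of exposure.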

[4] = A CellTox Green Cytotoxicity Assay to monitor cytotoxicity in HEK293 cells - 24 hour (AID 1224875); note: nearly all actives have a fitted effect of over 45% in size; note: potency is the fitted concentration of half-maximal effect
How it was run: as §1

[5] = A CellTox Green Cytotoxicity Assay to monitor cytotoxicity in HepG2 cells - 16 hour (AID 1224876); note: nearly all actives have a fitted effect of over 45% in size; note: potency is the fitted concentration of half-maximal effect
How it was run: (§2)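 Measurements at 0, 8, 16, 24, 32 and 40 h of treatment captured CellTox Green fluorescence in HepG2 cells that had been co-plated with reagent and preincubated 5 h at 37 C/5% CO2.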

[6] = qHTS RealTime-Glo MT Cell Viability Assay in HepG2 cells - 32 hour (AID 1224877); note: nearly all actives have a fitted effect of over 55% in size; note: potency is the fitted concentration of half-maximal effect
How it was run: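 Real-time, nonlytic viability: 600 HepG2 cells/well mixed with NanoLuc enzyme plus prosubstrate; 5 h settle, compound (DMSO) added by pintool; luminescence monitored over 40 h at 37 C.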

[7] = A CellTox Green Cytotoxicity Assay to monitor cytotoxicity in HepG2 cells - 40 hour (AID 1224879); note: nearly all actives have a fitted effect of over 40% in size; note: potency is the fitted concentration of half-maximal effect
How it was run: as §2

[8] = qHTS RealTime-Glo MT Cell Viability Assay in HEK293 cells - 0 hour (AID 1224880); note: top concentration of the series differs between compounds; nearly all actives have a fitted effect of over 45% in size
How it was run: (§3)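 HEK293 + NanoLuc + prosubstrate, 600 cells/well; 5 h, 37 C/5% CO2; compound 23 nL in DMSO by pintool; 37 C; luminescence read at 0, 8, 16, 24, 32 and 40 h time points.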

[9] = A CellTox Green Cytotoxicity Assay to monitor cytotoxicity in HepG2 cells - 24 hour (AID 1224878); note: nearly all actives have a fitted effect of over 45% in size; note: potency is the fitted concentration of half-maximal effect
How it was run: as §2

[10] = qHTS RealTime-Glo MT Cell Viability Assay in HEK293 cells - 40 hour (AID 1224874); details: RealTime-Glo luminescence; max response: hits give low values; note: nearly all actives have a fitted effect of over 50% in size; note: potency is the fitted concentration of half-maximal effect
How it was run: as §3
% is set by controls: 0 for no effect and ±100 for the full control effect.

CC(=O)/C=C/c1ccc2c(c1)OCO2
inactive: Potency [1] | Potency [2] | Potency [3] | Potency [4] | Potency [5] | Potency [6] | Potency [8]
active: Potency [7] 49.2 µM

Nc1c(Oc2ccccc2)cc(O)c2c1C(=O)c1ccccc1C2=O
inactive: Potency [1] | Potency [3] | Potency [5] | Potency [6] | Potency [9] | Potency [7] | Potency [8]
active: Potency [2] 10.7 µM

Clc1ccc(-c2ccc(Cl)c(Cl)c2Cl)c(Cl)c1Cl
inactive: Potency [1] | Potency [2] | Potency [3] | Potency [5] | Potency [6] | Potency [9] | Potency [7] | Potency [8]

CCCCCCCCCBr
inactive: Potency [1] | Potency [2] | Potency [3] | Potency [4] | Potency [5] | Potency [6] | Potency [9] | Potency [7] | Potency [8]

O=C1c2ccccc2C(=O)C1C(=O)C(c1ccccc1)c1ccc(Cl)cc1 (configuration not stated)
inactive: Potency [1] | Potency [2] | Potency [3] | Potency [6]
active: Potency [5] 49 µM | Potency [9] 54.9 µM

O=c1c(C2CC(c3ccc(-c4ccc(Br)cc4)cc3)Cc3ccccc32)c(O)sc2ccccc12 (configuration not stated)
inactive: Potency [1] | Potency [2] | max response [10] -20.8% | Potency [4] | Potency [5] | Potency [9]

CCCCCCCCCCCCCCCC[n+]1ccccc1
inactive: Potency [8]
active: Potency [1] 34.2 µM [middle of 4 runs] | Potency [2] 21.6 µM [middle of 4 runs] | Potency [3] 57.5 µM and 49 µM and 48.3 µM | Potency [7] 15.5 µM [middle of 4 runs]

CC[C@H]1C[C@@H]2C[C@H]3c4[nH]c5ccc(OC)cc5c4CCN(C2)[C@@H]13
inactive: Potency [1] | Potency [2] | Potency [3] | Potency [4] | Potency [5] | Potency [6] | Potency [8]
active: Potency [9] 54 µM

CC(C)CCCCCOC(=O)c1ccccc1C(=O)OCCCCCC(C)C
inactive: Potency [1] | Potency [2] | Potency [3] | Potency [4] | Potency [6] | Potency [9] | Potency [7]

CCCCCCCCCCCCBr
inactive: Potency [1] | Potency [2] | Potency [3] | Potency [4] | Potency [5] | Potency [6] | Potency [9] | Potency [7] | Potency [8]

CCCCCCCCc1ccc(O)cc1
active: Potency [1] 19.6 µM | Potency [2] 4.39 µM | Potency [10] 17 µM | Potency [4] 17.5 µM | Potency [5] 38 µM | Potency [9] 19.6 µM | Potency [7] 19.6 µM

Cc1cc(C(F)(C(F)(F)F)C(F)(F)F)ccc1NC(=O)c1cccc(I)c1C(=O)NC(C)(C)CS(C)(=O)=O
inactive: Potency [1] | Potency [2] | Potency [3] | Potency [4] | Potency [5] | Potency [6] | Potency [9] | Potency [7] | Potency [8]

CC(C)OC(=O)C(O)(c1ccc(Cl)cc1)c1ccc(Cl)cc1
active: Potency [1] 49 µM | Potency [2] 30.9 µM | Potency [10] 24.5 µM | Potency [9] 27.5 µM | Potency [7] 38.9 µM
inactive: Potency [8]

CN(C)[C@@H]1C(=O)C(C(N)=O)=C(O)[C@@]2(O)C(=O)C3=C(O)c4c(O)ccc(Cl)c4[C@@](C)(O)[C@H]3C[C@@H]12
inactive: Potency [1] | Potency [2] | Potency [3] | Potency [4] | Potency [5] | Potency [6] | Potency [9] | Potency [7] | Potency [8]

Cc1cc(N=Nc2ccccc2C)ccc1N
active: Potency [1] 49 µM | Potency [2] 21.9 µM and 19.5 µM | Potency [10] 21.9 µM | Potency [7] 21.9 µM and 19.5 µM
inactive: Potency [5] | Potency [6] | Potency [9] | Potency [8]

CCCSP(=O)(OCC)SCCC
inactive: Potency [1] | Potency [3] | max response [10] -0.268% | Potency [4] | Potency [5] | Potency [6] | Potency [9] | Potency [7] | Potency [8]

C=CC(=O)OCC(COC(=O)C=C)(COC(=O)C=C)COC(=O)C=C
inactive: Potency [5] | Potency [8]
active: Potency [1] 19.5 µM | Potency [3] 3.09 µM | Potency [10] 3.89 µM | Potency [6] 5.49 µM | Potency [9] 49 µM | Potency [7] 21.9 µM

Oc1c(Br)c(Br)c(Br)c(Br)c1Br
inactive: Potency [1] | Potency [3] | Potency [4] | Potency [5] | Potency [6] | Potency [9] | Potency [7] | Potency [8]

C[C@@H]1O[C@@H](O[C@@H]2C=C3CC[C@@H]4[C@H](CC[C@]5(C)[C@@H](c6ccc(=O)oc6)CC[C@]45O)[C@@]3(C)CC2)[C@H](O)[C@H](O)[C@H]1O
inactive: Potency [1] | Potency [3] | Potency [4] | Potency [5] | Potency [6] | Potency [9] | Potency [7] | Potency [8]
active: Potency [10] 0.019 µM

C=CC(=O)N(C)C
inactive: Potency [1] | Potency [3] | max response [10] -0.539% | Potency [4] | Potency [9] | Potency [7] | Potency [8]

Cn1cc(C2=C(c3cn(C4CCN(Cc5ccccn5)CC4)c4ccccc34)C(=O)NC2=O)c2ccccc21
inactive: Potency [1] | Potency [2] | Potency [4] | Potency [9] | Potency [8]

CC(C)(C)c1ccc(CSc2cnn(C(C)(C)C)c(=O)c2Cl)cc1
active: Potency [2] 0.436 µM | Potency [7] 43.6 µM
inactive: Potency [1] | Potency [4] | Potency [5] | Potency [6] | Potency [9] | Potency [8]
